From PubChem BioAssay
Cruzain noTriton: cruzain (T. cruzi) inhibition without detergent | AID 1476 | Potency, µM, usual class: inhibitors | P25779 | purified cruzain, Z-FR-AMC fluorescence, no detergent | 200,000 tested, 2.3% active; also: nearly all actives have a fitted effect of over 40% in size
Target sequence (P25779 123-467 limits assumed): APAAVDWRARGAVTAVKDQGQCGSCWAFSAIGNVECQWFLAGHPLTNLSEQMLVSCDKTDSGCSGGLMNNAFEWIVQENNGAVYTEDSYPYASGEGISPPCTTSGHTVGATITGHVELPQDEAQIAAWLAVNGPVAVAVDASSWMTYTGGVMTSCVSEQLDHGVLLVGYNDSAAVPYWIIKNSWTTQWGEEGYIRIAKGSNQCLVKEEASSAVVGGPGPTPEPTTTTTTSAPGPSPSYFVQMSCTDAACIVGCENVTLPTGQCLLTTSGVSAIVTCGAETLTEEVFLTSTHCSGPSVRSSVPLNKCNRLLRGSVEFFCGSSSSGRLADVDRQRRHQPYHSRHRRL
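Purified cruzain at 1.5 nM, pre-incubated 15 min with compound at room temperature in 100 mM sodium acetate pH 5.5, 5 mM DTT, 0.00005% Triton X-100. Reaction started with 2 uM Z-FR-AMC; AMC fluorescence increase over 60 s gives rate.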
NS1 function inh: inhibitors of influenza NS1 protein function; Potency, µM (series often up to 46.1 µM); 270,000 tested, 0.4% active; AID 2326; calls by dose curve; also: actives are rising curves; nearly all actives have a fitted effect of over 50% in size
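A cell-based growth assay was used: compounds that relieve NS1-induced slow growth of budding yeast raise OD600. Assay medium was yeast nitrogen base with ammonium sulphate and -URA supplement, pH 6.0, with 2% galactose.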
Cruzain inh Det: cruzain (T. cruzi) inhibition with detergent. P25779. purified cruzain, Z-FR-AMC fluorescence, 0.01% Triton. AID 1478. Potency, µM, most hits filed as inhibitors. 200,000 tested, 0.43% active; also: nearly all actives have a fitted effect of over 40% in size
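Enzyme 1.5 nM, Z-FR-AMC 2 uM, NaOAc 100 mM pH 5.5, DTT 5 mM, Triton X-100 0.01%; 15 min RT compound preincubation; kinetic ex360/em450, 60 s delta.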
A number is an active result. Shown is part of a subset that was picked to be rich in hits. Unless noted, calls follow the shape of the dose curve; as a rule, active = well fitted curve in the direction sought with a large enough effect; inconclusive = small, poorly fitted or top-dose-only effect, or another doubt; inactive = no such curve, though single readings can be large; an effect the other way counts as inactive or inconclusive.

How did COC(=O)C1=C(Nc2ccccc2NS(=O)(=O)c2ccc(C(F)(F)F)cc2Cl)CSC1 do in these assays?
NS1 function inh: inactive

What do the screens show for `Cc1cc(=O)oc2cc(NC(=O)c3cc4ccccc4o3)ccc12`?
Cruzain noTriton: 10µM; NS1 function inh: inactive; Cruzain inh Det: inactive

How did CCn1cc(C(=O)NCc2ccc(Cl)cc2)c(=O)c2cc(S(=O)(=O)N3CCc4ccccc4C3)ccc21 do in these assays?
Cruzain noTriton: inactive; Cruzain inh Det: inactive

Results for CCOc1ccc2[nH]c(=O)c(CN(CCc3ccccc3)C(=O)N3CCOCC3)cc2c1 ?
Cruzain noTriton: inactive; NS1 function inh: inactive; Cruzain inh Det: inactive

How did CC1=Nc2cc(C(=O)NC3CCCC3)ccc2Sc2ccc(Cl)cc21 do in these assays?
Cruzain noTriton: inconclusive; Cruzain inh Det: inactive

Results for Cc1ccc(NC(=O)Cn2cnc3sc(C(=O)NCCN(C)C)c(C)c3c2=O)cc1Cl ?
Cruzain noTriton: inactive; NS1 function inh: inactive; Cruzain inh Det: inactive

What do the screens show for `CN(C)c1ccc(NC(=O)/C=C/c2ccccc2Cl)cc1`?
Cruzain noTriton: inactive; NS1 function inh: inactive; Cruzain inh Det: inactive

What do the screens show for `COc1ccc(Nc2oc(-c3ccc(COc4cccc(C)c4)o3)nc2C#N)cc1`?
Cruzain noTriton: 15.8µM; Cruzain inh Det: inactive

What do the screens show for `COCCNC(=O)/C(C#N)=C1\N=C(NC(=O)c2cccs2)c2ccccc21`?
NS1 function inh: inactive

Results for CCc1nnc(NC(=O)Nc2ccc(OC)cc2)s1 ?
Cruzain noTriton: inactive; NS1 function inh: inactive; Cruzain inh Det: inactive

What do the screens show for `CCOC(=O)C1(N(CC)CC)Sc2cc(C)ccc2NC1=O` (stereo unspecified)?
Cruzain noTriton: inactive; NS1 function inh: inactive; Cruzain inh Det: inactive

What do the screens show for `COc1ccc(-c2nn(-c3ccccc3)cc2/C=N/NC(=O)c2ccc(Br)o2)cc1`?
Cruzain noTriton: 25µM; NS1 function inh: inactive; Cruzain inh Det: inactive

How did O=C1/C(=C/c2ccc([N+](=O)[O-])cc2)C=C(c2ccccc2)N1c1ccc(O)cc1 do in these assays?
Cruzain noTriton: inconclusive; NS1 function inh: inactive; Cruzain inh Det: inactive

How did COc1ccc(S(=O)(=O)N=C2C=C(C)C(=O)C(C)=C2)cc1 do in these assays?
Cruzain noTriton: 13µM; NS1 function inh: inactive; Cruzain inh Det: inactive

How did CNC(=O)c1c[nH]c2ccc(S(=O)(=O)Nc3cccc(SC)c3)cc2c1=O do in these assays?
NS1 function inh: inactive

How did COC(=O)c1cccc(C23CC4(C2)[C@H](CN(Cc2cccnc2)[C@@H]4c2ccccc2)C3c2ccc(Cl)nc2)c1 (stereo partly specified) do in these assays?
Cruzain noTriton: inactive; NS1 function inh: inactive; Cruzain inh Det: inactive

How did Clc1nc(Nc2ccc(N3CCOCC3)cc2)c2ccccc2n1 do in these assays?
NS1 function inh: inactive

How did O=c1oc2ccccc2cc1N1CCOCC1 do in these assays?
Cruzain noTriton: inactive; NS1 function inh: inactive; Cruzain inh Det: inactive

Results for Cc1ccc(CNC(=O)c2ccc3c(c2)c(C)c(C)n3Cc2ccc(Cl)cc2)o1 ?
Cruzain noTriton: inconclusive; Cruzain inh Det: inactive

What do the screens show for `CN(C)C=Nc1ccccc1C1C=NNC1=O` (stereo unspecified)?
NS1 function inh: inactive

What do the screens show for `COc1cccc(NC(=O)/C(C#N)=C\c2cn(Cc3ccc(C)cc3)c3ccccc23)c1`?
Cruzain noTriton: 7.9µM; Cruzain inh Det: inactive

What do the screens show for `COC(=O)c1cc(OC)c(OC)cc1NC(=O)CN1C(=O)c2ccccc2C1=O`?
Cruzain noTriton: inconclusive; NS1 function inh: inactive; Cruzain inh Det: inactive

What do the screens show for `Cc1ccc2nc(/C(C#N)=C/c3ccc(-c4ccc(F)cc4F)o3)[nH]c2c1`?
Cruzain noTriton: 10µM; Cruzain inh Det: inactive

Results for COc1ccc(C)cc1NC(=O)COC(=O)c1ccc(OCc2ccc(Cl)cc2Cl)c(OC)c1 ?
Cruzain noTriton: 25.1µM; NS1 function inh: inactive; Cruzain inh Det: inactive

Results for Cc1c(Cc2ccc3c(c2)OCO3)sc(NC(=O)c2ccccc2)c1C(N)=O ?
Cruzain noTriton: 25µM; NS1 function inh: inconclusive; Cruzain inh Det: inactive

What do the screens show for `Cc1ccc(NC(=O)Cn2c(SCc3cccc(F)c3)nc3ccncc32)c(C)c1`?
Cruzain noTriton: inactive; Cruzain inh Det: inactive

Results for CCOC(=O)c1c(-c2ccc(OCC)cc2)csc1NC(=O)CCN1C(=O)c2ccccc2C1=O ?
Cruzain noTriton: inconclusive; NS1 function inh: inactive; Cruzain inh Det: inactive

How did O=C(CSc1nnc(CNC(=O)c2cccs2)o1)NCCc1ccccc1 do in these assays?
Cruzain noTriton: inactive; NS1 function inh: inactive; Cruzain inh Det: inactive

How did COC(=O)NNC(=O)CCCOc1ccc(Cl)cc1Cl do in these assays?
Cruzain noTriton: inactive; NS1 function inh: inactive; Cruzain inh Det: inactive

Results for CCOc1ccc(Nc2oc(-c3ccc(COc4ccc(C)cc4)o3)nc2C#N)cc1 ?
Cruzain noTriton: 3.16µM; Cruzain inh Det: inactive

What do the screens show for `CCN(CC)S(=O)(=O)c1cc(NS(=O)(=O)c2ccccc2)ccc1C`?
Cruzain noTriton: inactive; NS1 function inh: inactive; Cruzain inh Det: inactive

Results for CC(C)(C)c1ccc(C(=O)NC(=S)Nc2sc3c(c2C#N)CCC3)cc1 ?
Cruzain noTriton: 10µM; NS1 function inh: inactive; Cruzain inh Det: inactive

How did Cc1ccc(C(=O)N2CCN(c3ccc(NC(=O)CSc4ccc(Cl)cc4)cc3)CC2)cc1 do in these assays?
Cruzain noTriton: inactive; NS1 function inh: inactive; Cruzain inh Det: inactive

Results for Cc1ccccc1C(=O)Nc1ccnn1C1CCN(Cc2c(C)n(C)c3ccccc23)CC1 ?
NS1 function inh: inactive

Results for COc1ccc(Oc2nc(Oc3ccc(OC)cc3)nc(Oc3ccc(OC)cc3)n2)cc1 ?
Cruzain noTriton: 3.2µM; NS1 function inh: inactive; Cruzain inh Det: inactive

How did O=C1/C(=C\c2ccccn2)SC(=S)N1Nc1ncc(C(F)(F)F)cc1Cl do in these assays?
Cruzain noTriton: inactive; NS1 function inh: inactive; Cruzain inh Det: 13µM

Results for CCOC(=O)c1c(-c2ccccc2)oc2ccc(NS(=O)(=O)c3cc(C)c(C)cc3C)cc12 ?
Cruzain noTriton: 7.94µM; Cruzain inh Det: inactive

How did COc1ccc(Cl)cc1NC(=O)C(=O)N/N=C/c1cc(C)n(-c2ccc(C)cc2)c1C do in these assays?
Cruzain noTriton: 13µM; NS1 function inh: inactive; Cruzain inh Det: inactive

What do the screens show for `C[C@@H](C(=O)Nc1ccc2ccccc2c1)[C@H]1C[C@]1(C)[C@H](NS(=O)(=O)c1ccc(-c2ccccc2)cc1)c1ccccc1`?
Cruzain noTriton: 3.2µM; NS1 function inh: inconclusive; Cruzain inh Det: inactive

Results for CCOc1ccc(S(=O)(=O)N2CCC(C(=O)NCc3cccnc3)CC2)cc1 ?
NS1 function inh: inactive

Results for CCc1ccc(NC(=O)c2c(Cl)nc(C)c(Cl)c2C)cc1 ?
Cruzain noTriton: inactive; NS1 function inh: inactive; Cruzain inh Det: inactive

What do the screens show for `COc1ccc(/C=N/Nc2nc(C)nc(N)n2)cc1`?
NS1 function inh: inactive

How did COc1ccc(Nc2oc(-c3ccc(COc4ccccc4)o3)nc2C#N)cc1 do in these assays?
Cruzain noTriton: inconclusive; Cruzain inh Det: inactive

What do the screens show for `COc1ccc(-n2c(=S)[nH]c3cc(C(=O)Nc4ccccc4OC)ccc3c2=O)cc1`?
Cruzain noTriton: inactive; NS1 function inh: inactive; Cruzain inh Det: inactive

What do the screens show for `Cc1c(NC(=O)c2ccc(OC(C)C)cc2)cccc1-c1nc2ncccc2o1`?
Cruzain noTriton: inactive; Cruzain inh Det: inactive
